HepG2 viability = HepG2 cytotoxicity, counter-screen for TGF-b inhibitors | hit rate 0.76% among 410,000 | HepG2 CAGA-GFP viability, ATP luminescence, 18 h | Potency, µM (top dose mostly 46.1 µM), without a hit: at the highest dose activity change, negative = cytotoxicity, hits mostly cytotoxic; also: potency is read from the fitted curve at half-maximal effect
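CellTiter-Glo luminescence gave cytotoxicity after 18 hours at 37 degrees C. The cells were HepG2 CAGA-GFP in 1% FBS DMEM, stimulated with 500 pg/mL TGF-beta after compound addition. %Activity was normalised to no-cell wells (complete cell-killing) and DMSO (no toxicity), and curves were fitted and classified.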
IDH1 R132H inh = human IDH1 R132H inhibition | O75874 | hit rate 0.093% among 390,000 | Potency, µM (doses to about 76.6 µM), for inactives: at the highest dose activity change, negative = inhibition, usual class: inhibitors | IDH1-R132H enzyme, NADPH consumption, diaphorase/resazurin fluorescence; also: potency is read from the fitted curve at half-maximal effect; % is scaled to controls: 0 for no effect and ±100 for the full control effect; nearly all actives have a fitted effect of over 65% in size
Target sequence (O75874 whole entry R132H, stated change not applied): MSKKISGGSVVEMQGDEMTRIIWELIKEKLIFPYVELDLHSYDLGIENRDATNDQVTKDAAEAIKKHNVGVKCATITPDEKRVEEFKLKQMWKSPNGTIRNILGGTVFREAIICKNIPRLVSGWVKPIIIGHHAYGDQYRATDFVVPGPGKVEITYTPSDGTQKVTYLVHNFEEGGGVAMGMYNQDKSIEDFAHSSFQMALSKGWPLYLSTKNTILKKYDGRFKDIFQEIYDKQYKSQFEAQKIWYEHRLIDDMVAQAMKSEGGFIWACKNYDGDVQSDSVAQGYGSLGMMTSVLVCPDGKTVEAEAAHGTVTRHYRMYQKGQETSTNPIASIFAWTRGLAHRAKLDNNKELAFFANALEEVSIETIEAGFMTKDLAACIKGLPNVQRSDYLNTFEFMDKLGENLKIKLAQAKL
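IDH1-R132H (0.5 ug/mL) preincubated 30 min with compound, then NADPH (0.016 mM) and alpha-KG (2 mM) added; 80 min at RT, pH 7.5. Remaining NADPH coupled via diaphorase/resazurin to fluorescence (540/590 nm); concentration-response curves normalized to no-enzyme control.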
ATXN viability = reduces viability in counter-screen for ATXN expression inhibitors. S2 cells (HEK-293 line with an ATXN2-luciferase reporter) viability, CellTiter-Fluor protease fluorescence, 24 h. Potency, µM (top dose mostly 56.7 µM), actives largely listed as cytotoxic. hit rate 0.49% among 400,000. AID 651635; also: potency is read from the fitted curve at half-maximal effect; nearly all actives have a fitted effect of over 40% in size
ATXN2 expr inh = reduces ATXN2 reporter expression in HEK-293 cells; AID 1745845; hit rate 0.72% among 360,000; Potency, µM (highest dose often 57 µM), inactives show at the highest dose activity change, negative = inhibition, actives largely listed as inhibitors; HEK-293 ATXN2-luciferase reporter, luminescence, 24 h; also: potency is read from the fitted curve at half-maximal effect; % is scaled to controls: 0 for no effect and ±100 for the full control effect; nearly all actives have a fitted effect of over 55% in size
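qHTS (up to 57 uM final) was run with 24 h compound exposure of reporter cells at 37 °C. Each well was multiplexed: SteadyGlo luminescence measured ATXN2-luciferase expression after a fluorogenic Gly-Phe-AFC viability readout (25 uM final).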
TGFb SMAD3 inh = inhibitors of TGF-b signaling. AID 588855. hit rate 1.2% among 410,000. Potency, µM (titrated, usually from 46.1 µM), without a hit: at the highest dose activity, negative = inhibition, actives largely listed as inhibitors. HepG2 CAGA-GFP TGF-b/SMAD3 reporter, GFP fluorescence, 18 h; TGF-beta stimulated, 500 pg/mL final; also: potency is read from the fitted curve at half-maximal effect; % is scaled to controls: 0 for no effect and ±100 for the full control effect; nearly all actives have a fitted effect of over 65% in size
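HEPG2 CAGA-GFP cells (1000/well, DMEM with 1% FBS) were pre-incubated 2 h at 37 degrees C, given compound by pin tool, then stimulated with TGF-beta at 500 pg/mL final for 18 h before per-cell GFP fluorescence imaging.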
LDHA inh = inhibitors of human lactate dehydrogenase A; purified LDHA, NADH/diaphorase-resazurin fluorescence; stronger effect = lower value; activity change, % (values are at about 110 or 230 µM); hit rate 0.15% among 480,000; AID 1347041; in the data active = activity change below about -30%; inconclusive = mostly about -25% to -30%;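 also: plate controls were DMSO wells for no effect and wells without enzyme for full effect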
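LDH5 2 nM; NADH 0.06 mM, pyruvate 0.2 mM; 200 mM Tris pH 7.4, EDTA, Tween-20; 5 min RT. Detection: diaphorase 0.133 mg/mL + resazurin 37 µM, fluorescence ex540/em590 at 0 and 20 min; normalized to enzyme-free and DMSO wells.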
Active calls of the source: *; i = inactive; ? = inconclusive; nt = no result given; ! = not confirmed by another sample; [ ] = remark or other dose. In the library only some 2.2% were active in any assay of this set; here they are far more common. Unless noted, calls follow the shape of the dose curve; as a rule, active = well fitted curve in the direction sought with a large enough effect; inconclusive = small, poorly fitted or top-dose-only effect, or another doubt; inactive = no such curve, though single readings can be large; an effect the other way counts as inactive or inconclusive.

SMILES	HepG2 viability	IDH1 R132H inh	ATXN viability	ATXN2 expr inh	TGFb SMAD3 inh	LDHA inh
CCCn1c(Nc2nc3ccccc3n2C)nc2ccccc21	7.1µM*	6%	?	?	-7%	1
COc1cc(NS(=O)(=O)c2ccc3[nH]c4c(c3c2)CCCC4)cc(OC)c1OC	-45%	-13%	?	?	?	14
CCOC(=O)c1cnc2ccc(OC)cc2c1NCCc1ccc(OC)c(OC)c1	-47%	10%	?	28µM*!	16µM*!	3
CCOC(=O)Cn1c(=N)n(CCOc2ccc(OC)cc2)c2ccccc21	-6%	10%	i	0%	0%	0
c1ccc(-c2ccc3[nH]ccc3c2)cc1	-44%	-2%	i	46%	-12%	-1
COc1ccc(CC(N)c2csc(Nc3cccc(OC)n3)n2)cc1 (centres undefined)	13µM*	nt	?	-8%	?	-4
Cc1ccc(NC(=O)C2CCN(S(=O)(=O)c3c(C)noc3/C=C/c3ccco3)CC2)cc1C	-3%	-4%	nt	nt	-16%	6
Cc1c(C(=O)N/N=C/c2c(O)ccc3ccccc23)nnn1-c1nonc1N	-27%	9%	?	1.6µM*	-18%	1
CCNc1ccc(S(=O)(=O)NCCN(C)C)cc1[N+](=O)[O-]	-107%	-7%	i	nt	1%	-6
COc1cccc(/C=N/NC(=O)CSc2nnc(C)n2-c2ccccc2)c1O	-28%	1%	?	?	-8%	7
COc1ccc(OCc2n(CC(=O)OC3CC(C)CCC3C(C)C)c3ccccc3[n+]2C)cc1 (centres undefined)	14µM*	1%	?	?	?	0
OC[C@@H]1CN(Cc2ccc(F)cc2)C[C@H](n2cnc3c(Nc4ccccc4)ncnc32)O1	-30%	nt	i	2%	1%	-6
CSCCC(NC(=O)c1ccc([N+](=O)[O-])cc1Cl)C(=O)OCC(=O)NCCCc1ccccc1 (centres undefined)	-45%	2%	i	0%	16µM*	7
CCc1ccc(/C=C2\SC(=S)N(CCCC(=O)Nc3ccccc3C(=O)O)C2=O)cc1	8%	10%	i	-31%	-2%	-13
COc1ccc(-c2cn3nc4c(nc3n2)CCCC4)cc1	0%	4%	nt	16µM*	14%	15
Cc1nc2ccc(S(=O)(=O)NCC(=O)N3CCC(C)CC3)cc2s1	2%	2%	i	-5%	-1%	-2
CCc1ccc(Nc2cc(C(=O)NCCCN3CCOCC3)c3ccccc3n2)cc1	7.1µM*	13%	?	-31%	-5%	-1
CCn1c(SCc2ccc(F)cc2)nc2ccccc2c1=O	-10%	12%	i	-17%	-2%	1
O=C(CCN1CCCC1)Nc1ccccc1	6%	1%	?	?	5%	-1
Cn1nc(-c2ccc(N3CCOCC3)c(NC(=O)COc3ccccc3)c2)c2ccccc2c1=O	nt	nt	nt	nt	nt	-3
CCOC(=O)c1cc(OC)c2cccc(CN3CCC(C)(C(=O)NCCOC)C3)c2c1 (centres undefined)	-9%	nt	i	-8%	-1%	0
Cc1nc2c(OCc3cccc(Cl)c3)cccn2c1N(C)Cc1cccs1	11µM*	nt	?	?	?	2
Cc1ccc(/C=C2\SC(=S)N(CCCC(=O)Nc3ccccn3)C2=O)cc1	-12%	-4%	i	3.2µM*	4%	-8
CCOc1ncccc1C(=O)OCC(=O)NCCCc1ccccc1	-11%	1%	i	-18%	8%	-7
N#Cc1cc2ccccc2nc1N	0.28µM*	14%	i	-11%	?	-5
O=C(NNC(=O)C1CCCCC1)c1ccc(F)cc1	nt	nt	nt	nt	nt	12
COC(=O)c1scc(C)c1NC(=O)c1ccc(Cl)cc1	14%	-1%	nt	-7%	10%	-5
O=C(N/N=C/c1ccccc1O)c1ccncc1	-33%	-8%	?	3.5µM*!	-5%	-13
CCn1c(C)[n+](CC)c2ccc(S(=O)(=O)NC)cc21	1%	2%	i	-29%	-20%	-10
